# 3T3 cytotox – kills NIH 3T3 cells. NIH 3T3 viability, CellTiter-Glo ATP luminescence, 48-72 h. Potency, µM (series often up to 96.7 µM), inactives show top-dose activity change, negative = cytotoxicity, usual class: inhibitors. actives 4.3% (n = 94,000); further: nearly all actives have a fitted effect of over 55% in size
#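 Luminescent ATP readout (CellTiter-Glo, 10 min RT) after 48 or 72 hr compound exposure of NIH 3T3 cells seeded at 400 cells/well in 1536-well format; quantitative HTS.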
# HEK cytotox – kills HEK 293 cells | HEK 293 viability, ATP luminescence (CellTiter-Glo), 48-72 h | Potency, µM (doses to about 115 µM), inactives show at the highest dose activity change, negative = cytotoxicity, actives largely listed as inhibitors | actives 6.6% (n = 94,000); further: nearly all actives have a fitted effect of over 60% in size
#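 HEK 293 cells seeded at 250 cells/well were exposed to compound for 48 or 72 hr at 37 degree Celsius. Viability taken as ATP content by CellTiter-Glo luminescence.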
# NPR1 antag – blocks ANP-stimulated signaling of human Npr1 receptor. P16066. HEK293 hNpr1 GloSensor cGMP, ANP-stimulated luminescence. Potency, µM (top dose mostly 46.3 µM), inactives show at the highest dose activity change, negative = inhibition, most hits filed as inhibitors. actives 1.6% (n = 76,000). AID 1347048; calls by dose curve; further: nearly all actives have a fitted effect of over 60% in size
# Target sequence (P16066 whole entry, looked up): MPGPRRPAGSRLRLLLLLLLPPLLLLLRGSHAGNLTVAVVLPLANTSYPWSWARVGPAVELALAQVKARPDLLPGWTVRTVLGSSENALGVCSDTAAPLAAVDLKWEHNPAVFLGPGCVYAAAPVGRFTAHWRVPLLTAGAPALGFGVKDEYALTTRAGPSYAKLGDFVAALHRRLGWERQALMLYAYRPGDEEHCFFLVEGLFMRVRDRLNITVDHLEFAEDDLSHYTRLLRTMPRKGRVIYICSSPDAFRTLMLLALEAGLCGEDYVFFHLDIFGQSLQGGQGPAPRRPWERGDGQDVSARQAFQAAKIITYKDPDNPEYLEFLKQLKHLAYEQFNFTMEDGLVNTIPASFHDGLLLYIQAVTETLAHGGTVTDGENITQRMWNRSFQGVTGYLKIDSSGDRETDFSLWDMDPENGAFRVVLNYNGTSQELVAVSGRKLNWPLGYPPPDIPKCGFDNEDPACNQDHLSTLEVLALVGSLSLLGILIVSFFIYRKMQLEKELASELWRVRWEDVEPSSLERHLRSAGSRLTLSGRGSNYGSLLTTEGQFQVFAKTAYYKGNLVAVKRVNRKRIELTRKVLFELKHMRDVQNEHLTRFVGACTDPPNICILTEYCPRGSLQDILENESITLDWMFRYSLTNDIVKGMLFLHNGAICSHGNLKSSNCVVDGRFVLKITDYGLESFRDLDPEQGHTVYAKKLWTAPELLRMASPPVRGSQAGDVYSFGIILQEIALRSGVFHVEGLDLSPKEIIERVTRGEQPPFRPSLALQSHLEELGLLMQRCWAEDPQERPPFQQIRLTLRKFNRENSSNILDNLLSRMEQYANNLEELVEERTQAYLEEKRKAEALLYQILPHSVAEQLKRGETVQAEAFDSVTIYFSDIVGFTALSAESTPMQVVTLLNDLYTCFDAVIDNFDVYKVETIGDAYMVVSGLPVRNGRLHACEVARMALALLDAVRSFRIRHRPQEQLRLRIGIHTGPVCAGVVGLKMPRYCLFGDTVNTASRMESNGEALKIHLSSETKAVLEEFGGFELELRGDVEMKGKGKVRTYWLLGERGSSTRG
#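 HEK293 cells stably expressing human Npr1 and cGMP GloSensor pGS-40F, loaded 2 h with 2% GloSensor reagent, given compound 30 min at room temperature. Luminescence read before and 20 min after 0.1 nM hNppA.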
# FLuc inh – inhibitors of firefly (Photinus pyralis) luciferase; P08659; Potency, µM (highest dose often 115 µM), hits mostly inhibitors; purified P. pyralis luciferase, luminescence, biochemical; actives 2.5% (n = 76,000); further: nearly all actives have a fitted effect of over 65% in size
#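 Biochemical qHTS: compound (6-point titration) added to 10uM D-luciferin plus 10uM ATP in Tris acetate pH 7.5 buffer with Mg, Tween-20 and BSA, then purified enzyme at 10nM; light output imaged.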
# Starred values were filed as active, the others as inactive; i = inactive; ? = inconclusive; · = no result shown; ! = a repeat was not active; [ ] = another dose, or the depositor's remark. Compounds with a hit are over-represented: about 11% of the library has one in this group of screens. Unless noted, the call rests on the fitted dose curve; in most records, active means well fitted curve in the direction sought with a large enough effect; inconclusive means small, poorly fitted or top-dose-only effect, or another doubt; inactive means no such curve, though single readings can be large; an effect the other way counts as inactive or inconclusive. On the % scale 0 is the no-effect control and ±100 the full control effect; potency means the concentration at half of the fitted maximal effect.
SMILES,3T3 cytotox,HEK cytotox,NPR1 antag,FLuc inh
O=C1CCN(CC(O)COc2ccccc2)c2ccccc2CN1C1CC1 (stereo unspecified),?,39.8µM*,·,·
Cc1nn(C(=O)CCC(=O)N2CCC(Cc3nncn3CC3CC3)CC2)c2ccccc12,-22.6%,-14.1%,-12.2%,i
Cc1cc(C)cc(-c2ccc(CN3CCCC(c4nc5ccc(F)cc5c(=O)[nH]4)C3)cc2)c1 (stereo unspecified),17.8µM*,39.8µM*!,-15.3%,i
COc1ccccc1-c1cn2c(n1)CO[C@@H](CNC(=O)NC(C)C)C2,-2.6%[138 µM],-10.3%[172 µM],3.5%[70.6 µM],i
O=c1c2nc(Nc3ccc(C(F)(F)F)cc3)ccc2ncn1C1CC1,?,?,-24.2%[70.6 µM],63.1µM*
CCN1C(=O)CCC2(C(=O)NC3CCCC3)CCCC=C12 (stereo unspecified),-8.2%,-19.2%,3.2%,i
O=C(Cc1c[nH]c2ncc(-c3cccnc3)cc12)NCCc1ccccn1,100µM*,-3.9%[172 µM],-0.6%[70.6 µM],i
O=C(c1ccccc1Cl)N1CCC(C(=O)N2CCC(c3nc4ncccc4[nH]3)CC2)CC1,1.8%,i,·,·
CCOC(=O)C1(Cc2cccc(C(F)(F)F)c2)CCN(Cc2cn(CC)nc2C)CC1,?,20µM*,?,i
COc1ccc(NC(=O)c2ccc3c(c2)N(C)C2CCCCCN2C3=O)cc1Cl (stereo unspecified),39.8µM*,44.7µM*,-7.4%,i
Cc1cc(NC(=O)CN2C(=O)NC(c3ccc(Cl)cc3)C3=C2COC3=O)ccc1Br (stereo unspecified),25.1µM*,?,-24.7%,i
O=C(c1ccc2ccccc2n1)N1CCC(Cc2ccc(CN3CCOCC3)cc2)CC1,?,35.5µM*,·,·
CCOC(=O)c1ccc(NC(=O)Cn2c(N3CCc4ccccc4C3)nc(C)cc2=O)cc1,31.6µM*,31.6µM*,-13.1%,i
CCC1Oc2ccc(NC(=O)c3ccc(C#N)cc3)cc2CN(Cc2ccccc2F)C1=O (stereo unspecified),?,44.7µM*,-20.1%,i
COc1ccc(CN2Cc3[nH]nc(-c4ccc(C(=O)N5CCOCC5)cc4)c3CC2=O)cc1,-24.4%,79.4µM*,-6.9%,i
O=C(O)CCC(=O)N1CCC2(Cc3ccccc3N(C(=O)C3CCCC3)C2)C1 (stereo unspecified),-4.7%,i,·,·
CN(Cc1ccc(N2CCCCC2)cc1)C(=O)CCC[C@H]1NC[C@@H]2C[C@H]1CN(Cc1ccccc1)C2,17.8µM*,?,-2.2%,i
O=c1cc(-c2ccncc2)oc2c(-c3cccc(O)c3)nccc12,22.4µM*,?,3.1%[70.6 µM],i
COc1ccc(CN2Cc3cc(NC(=O)c4ccccc4OC)ccc3OCC2=O)c(OC)c1,25.1µM*,39.8µM*,-14.6%,i
Cc1nc(CN2Cc3nc(-c4ccccc4)ccc3OCC2=O)cs1,?,-24.2%[172 µM],4.7%[70.6 µM],i
O=C(NC1CC1)C1CCN(C(=O)c2ncn3c2COC(c2ccc(F)cc2)C3)CC1 (stereo unspecified),i,7.5%,2.7%,35.5µM*
Cc1cccc(NC(=O)Nc2ccc(C)n(CC(=O)O)c2=O)c1,i,11.6%,2.4%,15.8µM*
COc1ccc(C(=O)N2CCC(Oc3nccnc3N(C)C)C2)c(OC)c1 (stereo unspecified),i,?,-0.3%,20µM*
CC(=O)N1CC(N2C(=O)c3c(c(C)nn3-c3ccccc3)C2C(C)C)C1 (stereo unspecified),-24.6%,-7.3%,·,·
Cc1nn(-c2ccc(C(F)(F)F)cc2)c(C)c1[C@@H]1C=C[C@@H](NC(=O)CSCC(=O)O)C1,-13.6%,?,-2.1%,i
SMILES,3T3 cytotox,HEK cytotox,NPR1 antag,FLuc inh
CCc1ccc(NC(=O)c2ccc3c(c2)N(C)C2CCCCN2C3=O)cc1 (stereo unspecified),?,?,0.0%,14.1µM*
Cc1ccc(-c2ncc(C(=O)Nc3ccccc3)c(-c3ccncc3)n2)cc1,-4.0%,?,-8.5%,i
O=[N+]([O-])c1cccc(-c2noc([C@@H]3C[C@@H](O)CN3Cc3cccs3)n2)c1,?,?,4.4%[70.6 µM],?
CCCN(CC1CCOC1)C(=O)Nc1cccc(CC)c1 (stereo unspecified),-22.3%,-1.6%,-8.3%,i
Clc1ccc2nc(N3CCC(NC4CCSC4)CC3)sc2c1 (stereo unspecified),-32.3%,?,11.2µM*,35.5µM*
COc1ccc(-c2cc(N3CCC(NC(=O)c4ccc(C)cc4C)C3)n[nH]2)cc1 (stereo unspecified),?,?,-9.8%,i
CN(Cc1cc(C[C@@H]2C[C@H](NCc3ccccn3)C2(C)C)no1)c1ccccc1,79.4µM*,56.2µM*,-14.2%[70.6 µM],i
CN(C)c1ccc(-c2ccnc(N[C@H]3CO[C@H]4[C@@H]3OC[C@H]4OC(=O)Nc3cccc(C(F)(F)F)c3)n2)cc1,?,31.6µM*,-15.1%,i
O=C(CN1C(=O)NC(c2ccc(Cl)cc2)C2=C1COC2=O)Nc1ccc2c(c1)CCC2 (stereo unspecified),25.1µM*,22.4µM*,-29.0%,i
CC(C)NC(=O)c1ccnc(-c2nnc3ccc(Nc4ccccc4)nn23)c1,?,?,1.5%[70.6 µM],i
Cc1nc(CNC(=O)c2ccc3oc(-c4cccc(F)c4)nc3c2)cs1,-0.9%,?,2.3%,31.6µM*
O=S(=O)(N[C@H]1CO[C@H]2[C@@H]1OC[C@@H]2n1nnnc1-c1ccc2c(c1)OCO2)c1ccc2ccccc2c1,?,-23.6%,-4.2%,i
Cc1cnc(CC2CCN(S(=O)(=O)c3ccccc3)C2)n1C(C)C (stereo unspecified),-10.8%,?,1.5%,i
O=C(c1nc(-c2ccc(Cl)cc2Cl)c2ccccn12)N1CCOCC1,-29.4%,?,·,·
CC(C)(C)c1ccc(C(=O)Nc2nc3c(s2)C[C@@H]2[C@](C)(CO)[C@H](O)CC[C@@]2(C)[C@@H]3CC(=O)N2CCC(C(N)=O)CC2)cc1,28.2µM*,?,-7.5%,?
FC(F)(F)c1ccc(Oc2ccc(CN3CCCC3)cc2Cl)nc1,?,?,0.4%,i
Cc1ccccc1N(C)C1CN(Cc2ccccc2)C1,89.1µM*,?,-7.6%[70.6 µM],i
CN(C)c1cccc(Oc2nnnn2[C@H]2CO[C@H]3[C@@H]2OC[C@@H]3NC(=S)Nc2cccc(C#N)c2)c1,?,44.7µM*,-4.6%,i
N[C@@H]1CC[C@H](C(=O)N2CCC(Oc3cccc(C(F)(F)F)c3)CC2)C1,?,44.7µM*,2.8%,i
COC(=O)[C@@H]1Cc2c([nH]c3ccccc23)[C@H]2C[C@@H](NCCNC(C)=O)C[C@@H](c3ccccc3)N21,79.4µM*,?,-3.6%,?
COc1ccc(-c2c(C(=O)NCc3cccs3)nc3sccn23)cc1,-37.2%,-20.5%,·,·
O=C(NCCCN1CCOCC1)c1cccc2c1CCN2C(=O)Nc1ccc(F)cc1,-9.7%,-29.3%,-12.9%,25.1µM*
COCc1nncn1C1CCN(S(=O)(=O)c2ccc(C)c(Cl)c2)CC1,-10.0%,-9.3%,-22.1%,i
O=C(c1ccccc1)N1CCN(C(=O)c2nnn3c2COC(c2ccc(Cl)cc2)C3)CC1 (stereo unspecified),-8.1%,?,-15.7%,i
O=C(c1ccccc1F)N1CCC2(CC1)NCCc1c2[nH]c2ccccc12,-6.5%,79.4µM*,2.8%,i
Cc1cc2cc(C(=O)N3CCN(c4nc5ccccc5s4)CC3)ccc2o1,-4.2%,?,?,i
Cc1ccccc1CN1Cc2nc(-c3ccsc3)ccc2OCC1=O,?,89.1µM*,-18.0%[70.6 µM],i
COc1cccc(CN2CCOC3(CCN([S+](=O)([O-])c4c(C)noc4C)CC3)C2=O)c1,20µM*,-25.6%,-4.3%,i
Cn1ccnc1CN1CCC2(CC1)OC(=O)N(Cc1ccccc1F)C2(C)c1ccccc1 (stereo unspecified),?,?,4.4%,i

# Compound activity as filed in PubChem BioAssay.
